Screens as filed in PubChem.
The list is not random: actives were taken first. Their share in the collection is about 31%.
CYP2C9 act: CYP2C9 (human) activation | activation factor at 5 µM | 96,000 tested, 1.4% active | AID 1024 | recombinant CYP2C9, luciferin-H conversion, luminescence; active compounds read high; factor 1 = untreated enzyme, 0 = blocked | P11712;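 active means activation factor of 2 or more for CYP2C9 at a 5 µM dose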
CYP2C19 inh: human CYP2C19 inhibition; P33261; CYP2C19 Supersomes, luciferin-H EGE luminescence, 30 min; inhibition, % at 5 µM; 96,000 tested, 21% active;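 active means CYP2C19 inhibition above a set limit at 5 µM in the primary screen, cut at about 50% in these data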
Target sequence (P33261 whole entry, looked up): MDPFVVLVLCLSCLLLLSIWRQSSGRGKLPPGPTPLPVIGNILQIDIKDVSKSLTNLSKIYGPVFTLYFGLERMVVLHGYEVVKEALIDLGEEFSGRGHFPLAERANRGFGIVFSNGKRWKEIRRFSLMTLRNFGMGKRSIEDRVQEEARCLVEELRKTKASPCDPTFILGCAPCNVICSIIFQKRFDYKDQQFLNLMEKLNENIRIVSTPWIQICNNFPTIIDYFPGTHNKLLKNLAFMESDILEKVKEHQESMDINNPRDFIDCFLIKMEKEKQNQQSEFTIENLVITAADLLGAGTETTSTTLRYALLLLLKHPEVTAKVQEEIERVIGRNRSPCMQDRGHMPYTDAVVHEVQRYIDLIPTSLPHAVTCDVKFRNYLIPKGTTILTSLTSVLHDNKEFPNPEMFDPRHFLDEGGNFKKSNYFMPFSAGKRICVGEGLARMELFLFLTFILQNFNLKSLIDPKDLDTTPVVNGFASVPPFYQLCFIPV
CYP2C9 inh: human CYP2C9 inhibition. 96,000 tested, 20% active. P11712. CYP2C9 Supersomes, luciferin-H conversion, luminescence. inhibition, % at 5 µM;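 active means blocking of liver enzyme CYP2C9 beyond about 50% at 5 µM, limit read from the data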
CYP2C19 activ: cytochrome P450 2C19 (human) activation; P33261; recombinant CYP2C19, luciferin-H EGE luminescence; active compounds read high; 0 = fully inhibited enzyme, 1 = untreated enzyme; 96,000 tested, under 10 active; activation factor at 5 µM;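 active means activation factor of at least 2 at 5 µM in the primary screen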
PLAP activator: activates human placental alkaline phosphatase | purified PLAP enzyme, luminescent substrate read-out; active compounds read high | activation fold at 20 µM | 96,000 tested, 1.2% active | AID 696; in the data active means activation fold above about 2
Large screens that a line does not name were inactive.

C=CCN(CC=C)C(=O)Nc1cc(Cl)ccc1OC	CYP2C9 act 2.7, CYP2C19 inh 85.1
COc1ccc(-c2nc(CCNC(=O)c3ccco3)cs2)cc1OC	CYP2C9 inh 54
O=C(Cn1ncn2c(cc3ccccc32)c1=O)NCc1ccco1	CYP2C19 inh 62
Cc1c(NS(=O)(=O)c2cccc(C(=O)NCc3ccncc3)c2)c(=O)n(-c2ccccc2)n1C	none
COc1ccc(OCC(=O)Nc2ccc(NC(=O)c3ccco3)cc2)cc1	none
CCOC(=O)c1cccnc1SCC(=O)N(CC)c1cccc(C)c1	CYP2C19 inh 64.9
Cc1ccc(C(=O)NCC(C)(C)N2CCOCC2)s1	CYP2C19 inh 55
O=C(CSc1nnc(Cc2cccs2)n1Cc1ccco1)Nc1ccc(Cl)cc1Cl	CYP2C9 inh 62
CCc1nnc(NCn2nc(C)cc2C)s1	none
CC(OC(=O)c1cccs1)C(=O)NCc1ccccc1 (configuration not stated)	CYP2C19 inh 98.3, CYP2C9 inh 76.7
Cc1cc(C(=O)CN(Cc2ccc(F)cc2)S(=O)(=O)c2ccc3c(c2)OCCO3)c(C)n1C	CYP2C19 inh 60, CYP2C9 inh 66
O=C(CSc1nc2ccccc2c(=O)n1-c1ccccc1)NCc1ccco1	none
CC(C)c1nccn1CCC(=O)O	none
COC(=O)CSc1nnc(-c2ccco2)n1Cc1ccco1	none
c1ccc2c(c1)oc1c(NCCCN3CCOCC3)ncnc12	none
COc1ccc(C(c2nnnn2Cc2ccccc2)N2CCN(c3nc4ccccc4s3)CC2)cc1 (configuration not stated)	CYP2C19 inh 54, CYP2C9 inh 63
O=S(=O)(c1ccc(S(=O)(=O)N2CCCN(Cc3ccccc3)C2)cc1)N1CCCCCC1	CYP2C19 inh 72, CYP2C9 inh 74
CN1C(=O)CSc2ccc(NC(=O)Nc3ccccn3)cc21	none
CCNS(=O)(=O)c1ccc(NS(=O)(=O)c2cc(C)ccc2C)cc1	CYP2C19 inh 63.7, CYP2C9 inh 96.9
CCOc1ccccc1OCCOc1ccc(F)cc1	CYP2C19 inh 56.7
COc1ccc(C2CCN(Cc3cccnc3)CC2O)cc1 (configuration not stated)	none
Cc1cnc(C)c(N2CCC(C(=O)NC(C)c3cccs3)CC2)n1 (configuration not stated)	none
CN(CCO)c1nc(N)c2c(N)nc3c(c2c1C#N)CC(=O)N3C1CCCC1	CYP2C9 inh 75
COc1ccc(NC(=O)c2ccco2)c(OC)c1	none
O=C(NC12CC3CC(CC(C3)C1)C2)N1CCC(O)(c2ccc3c(c2)OCO3)CC1	none
CCN(CC)S(=O)(=O)c1cccc(-c2nnc(SCc3nc4ccccc4s3)o2)c1	CYP2C19 inh 93
COc1ccc(C2C(C(=O)NCCN3CCOCC3)c3ccccc3C(=O)N2C)cc1OC (configuration not stated)	none
CCOC(=O)Cc1cc(=O)n2[nH]c(C)c(-c3ccccc3)c2n1	none
CO/N=C(/CNC(=O)c1ccc(Cl)cc1Cl)c1ccc(Cl)cc1	CYP2C19 inh 62
CCOc1ccc(-c2nc(CSCC(=O)NCc3ccco3)c(C)o2)cc1	CYP2C19 inh 67, CYP2C9 inh 76
CCN(CC)c1nc(N2CCOCC2)c(C#N)c2c1CN(C)CC2	CYP2C9 inh 56
CSc1nnc(Cn2c(=O)sc3ccccc32)n1CCc1ccccc1	none
Cc1nc2c(n1C1CCCCC1)C(=O)c1ccccc1C2=O	CYP2C19 inh 81, CYP2C9 inh 55
O=C(NCCN1CCOCC1)c1cc2sccc2n1Cc1ccc(F)cc1	none
CC1=C(C(=O)Nc2ccc([N+](=O)[O-])cc2)C(c2cccc(C(F)(F)F)c2)NC(=S)N1c1ccccc1 (configuration not stated)	CYP2C9 inh 89
CCCCNC(=O)c1onc(CSc2cccc(OCC)c2)c1C(=O)O	CYP2C9 inh 91.9
Clc1ccc(OCc2cc(-c3ccccc3)no2)c(Cl)c1	none
CCCc1cc(=O)[nH]c(-n2[nH]c3c(c2=O)CCCC3)n1	PLAP activator 2.3
CCOc1ccccc1C(=O)n1nc2nc(C)cc(C)c2c1N	none
CC(C)OCCCNC(=O)CN1CCN(Cc2ccccc2Cl)C1=O	CYP2C9 inh 52
Clc1ccc(OCc2nn3c(-c4ccccc4)nnc3s2)c(Cl)c1	none
COC(=O)c1c(NC(=O)CN2CCN(c3ccccc3)CC2)c2c(C)cccc2n1C	none
CCS(=O)(=O)NC(C)C(c1cccs1)N1CCN(C)CC1 (configuration not stated)	none
COc1ccc(C(c2nnnn2Cc2ccccc2)N2CCN(c3ccccc3)CC2)cc1 (configuration not stated)	CYP2C19 inh 91, CYP2C9 inh 86
COCCNC(=O)c1onc(CSc2ccc(Cl)cc2)c1C(=O)O	none
C=C(C)c1cccc(C(C)(C)NC(=O)NCCCn2ccnc2)c1	CYP2C19 inh 98, CYP2C9 inh 96
Nc1sc(-c2ccccc2)cc1C(=O)O	CYP2C9 inh 64
Cc1cc(Cl)ccc1OCC(=O)N/N=C1\CCCc2ccccc21	none
O=C(NCc1ccccn1)C1CCN(S(=O)(=O)c2ccccc2)CC1	none
CCOC(=O)Cc1c(C)nc2c(-c3ccc(Cl)cc3)c(C)[nH]n2c1=O	CYP2C19 inh 56.2
COc1ccc(C(=S)Nc2ccc(C)cc2)cc1	none
O=C(OCn1nnc2ccccc2c1=O)c1cn(-c2ccccc2)nc1-c1cccnc1	none
C=CCn1c(SCC(=O)O)nnc1-c1ccc(C(C)(C)C)cc1	none
CC1=C(OC(=O)c2ccccc2)C(C)(C)C(c2ccc(Br)cc2)OC1=O (configuration not stated)	CYP2C9 inh 61
COc1ccc(CNC(=O)C(C)OC(=O)c2cccn2C)cc1 (configuration not stated)	CYP2C19 inh 78.1
CC1Cc2nc(SCC(=O)Nc3ccc(F)cc3)n(C)c(=O)c2S1 (configuration not stated)	CYP2C9 inh 64
